Laboratory results: PubChem BioAssay (EPA / NIEHS)
Active and inactive are the calls of the source. Rule for the calls: active = hit-call score of the fitted dose curve at least 0.9, where 1 is the maximum; inactive = score below 0.9.

Tests used:
[1] = read-out: Interleukin-8 (IL8), CXCL8 (gene 3576); assay: BSK_MyoF_IL8: BioMAP Diversity Plus: MyoF Assay for Interleukin-8 (IL8) Biomarker Activity (AID 2284261); settings: primary human lung fibroblasts
Method in brief: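 IL-8 levels were measured by ELISA in human lung fibroblasts harvested 24 h after compound addition. Responses were analysed as gain of signal over the DMSO baseline.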

Decorin, DCN (gene 1634) = assay: BSK_MyoF_Decorin: BioMAP Diversity Plus: MyoF Assay for Decorin Biomarker Activity (AID 2284265); settings: primary human lung fibroblasts
Method in brief: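 Compound is added to lung fibroblast cultures; cells incubate 24 h; decorin is then measured by ELISA; the response is analysed upward against DMSO controls.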

[2] = BSK_MyoF_SRB: Viability Assessment in the BioMAP Diversity Plus: MyoF Assay (AID 2284267); settings: primary human lung fibroblasts;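 note: total protein by SRB absorbance in parallel cultures as cytotoxicity measure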
Method in brief: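 Cytotoxicity read-out: after 10% TCA fixation, parallel human lung fibroblast cultures were stained with 0.1% SRB at 24 h post-dosing and read at 560 nm; DMSO served as baseline.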

[3] = read-out: Matrix Metallopeptidase 1 (MMP1), MMP1 (gene 4312); assay: BSK_MyoF_MMP1: BioMAP Diversity Plus: MyoF Assay for Matrix Metallopeptidase 1 (MMP1) Biomarker Activity (AID 2284268); settings: primary human lung fibroblasts
Method in brief: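 Lung fibroblast cultures were dosed with test chemicals and, after 24 h, MMP1 levels were measured by ELISA; responses were referenced to DMSO and analysed for increases.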

[4] = read-out: TIMP metallopeptidase inhibitor 1 (TIMP1), TIMP1 (gene 7076); assay: BSK_MyoF_TIMP1: BioMAP Diversity Plus: MyoF Assay for TIMP metallopeptidase inhibitor 1 (TIMP1) Biomarker Activity (AID 2284269); settings: primary human lung fibroblasts
Method in brief: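 ELISA read-out of TIMP-1 from primary human lung fibroblast cultures 24 h after compound dosing; gain of signal relative to DMSO vehicle baseline defines activity.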

CD90, THY1 (gene 7070) = assay: BSK_BF4T_CD90: BioMAP Diversity Plus: BF4T Assay for CD90 Biomarker Activity (AID 2284262); settings: primary human bronchial epithelial cells with fibroblasts
Method in brief: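 CD90 levels by ELISA after 24 h treatment of human bronchial epithelial cell/dermal fibroblast cultures, analysed versus DMSO. Overt cytotoxicity checked in parallel cultures by sulforhodamine B staining.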

[5] = read-out: Interleukin-8 (IL8), CXCL8 (gene 3576); assay: BSK_BF4T_IL8: BioMAP Diversity Plus: BF4T Assay for Interleukin-8 (IL8) Biomarker Activity (AID 2284263); settings: primary human bronchial epithelial cells with fibroblasts
Method in brief: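 Human bronchial epithelial cells with dermal fibroblasts co-culture; IL-8 measured by ELISA 24 hours after dosing, fitted vs DMSO. Cytotoxicity tracked in parallel cultures by SRB total-protein staining.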

[6] = read-out: Interleukin-1 alpha (IL1a), IL1A (gene 3552); assay: BSK_BF4T_IL1a: BioMAP Diversity Plus: BF4T Assay for Interleukin-1 alpha (IL1a) Biomarker Activity (AID 2284264); settings: primary human bronchial epithelial cells with fibroblasts
Method in brief: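 ELISA read-out of IL-1α from bronchial epithelial cell/dermal fibroblast co-cultures 24 h after compound addition. Increases scored against DMSO negative control. Cytotoxicity monitored by sulforhodamine B staining of parallel cultures.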

KRT18 (gene 3875) = assay: BSK_BF4T_Keratin818: BioMAP Diversity Plus: BF4T Assay for Keratin 818 Biomarker Activity (AID 2284266); settings: primary human bronchial epithelial cells with fibroblasts
Method in brief: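 Keratin 8/18 levels quantified by ELISA after 24 h chemical treatment of bronchial epithelial cell/dermal fibroblast co-cultures, fitted in positive direction relative to DMSO. Parallel SRB staining tracks overt cytotoxicity.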

[7] = read-out: Matrix Metallopeptidase 1 (MMP1), MMP1 (gene 4312); assay: BSK_BF4T_MMP1: BioMAP Diversity Plus: BF4T Assay for Matrix Metallopeptidase 1 (MMP1) Biomarker Activity (AID 2284270); settings: primary human bronchial epithelial cells with fibroblasts
Method in brief: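 MMP-1 quantified by ELISA in primary human bronchial epithelial/dermal fibroblast co-cultures, 24 hours post-dosing, with DMSO as baseline; parallel sulforhodamine B staining (560 nm) tracks overt cytotoxicity.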

[8] = read-out: Matrix Metallopeptidase 3 (MMP3), MMP3 (gene 4314); assay: BSK_BF4T_MMP3: BioMAP Diversity Plus: BF4T Assay for Matrix Metallopeptidase 3 (MMP3) Biomarker Activity (AID 2284271); settings: primary human bronchial epithelial cells with fibroblasts
Method in brief: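 MMP-3 level read by ELISA after 24 h chemical exposure of bronchial epithelial cell/dermal fibroblast co-cultures, fitted upward relative to DMSO. Parallel cultures stained with 0.1% SRB after TCA fixation gauge overt cytotoxicity.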

[9] = read-out: Tissue plasminogen activator (tPA), PLAT (gene 5327); assay: BSK_BF4T_tPA: BioMAP Diversity Plus: BF4T Assay for Tissue plasminogen activator (tPA) Biomarker Activity (AID 2284272); settings: primary human bronchial epithelial cells with fibroblasts
Method in brief: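 tPA level quantified by ELISA at 24 h post-treatment in bronchial epithelial/dermal fibroblast co-cultures, gain of signal scored against DMSO baseline. Parallel cultures stained with 0.1% SRB (560 nm) to flag overt cytotoxicity.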

[10] = read-out: Plasminogen Activator Inhibitor-1 (PAI1), SERPINE1 (gene 5054); assay: BSK_BF4T_PAI1: BioMAP Diversity Plus: BF4T Assay for Plasminogen Activator Inhibitor-1 (PAI1) Biomarker Activity (AID 2284273); settings: primary human bronchial epithelial cells with fibroblasts
Method in brief: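 PAI-1 levels quantified by ELISA 24 h post-dosing in bronchial epithelial cell plus dermal fibroblast cultures. Signal gain referenced to DMSO baseline. Sulforhodamine B total-protein staining of parallel wells checked cytotoxicity.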

[11] = BSK_BF4T_SRB: Viability Assessment in the BioMAP Diversity Plus: BF4T Assay (AID 2284274); settings: primary human bronchial epithelial cells with fibroblasts
Method in brief: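 Cytotoxicity measured as total protein: cells fixed with 10% TCA, stained with 0.1% SRB, read at 560 nm. Bronchial epithelial/dermal fibroblast co-culture, 24 h after dosing, with positive-direction fitting relative to DMSO.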

[12] = read-out: urokinase Plasminogen Activator (uPA), PLAU (gene 5328); assay: BSK_BF4T_uPA: BioMAP Diversity Plus: BF4T Assay for urokinase Plasminogen Activator (uPA) Biomarker Activity (AID 2284275); settings: primary human bronchial epithelial cells with fibroblasts
Method in brief: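 uPA levels measured by ELISA at 24 hours in BF4T cultures (bronchial epithelial cells plus dermal fibroblasts) and compared with DMSO; cytotoxicity tracked in parallel cultures by sulforhodamine B staining.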

[13] = read-out: Matrix Metallopeptidase 9 (MMP9), MMP9 (gene 4318); assay: BSK_BF4T_MMP9: BioMAP Diversity Plus: BF4T Assay for Matrix Metallopeptidase 9 (MMP9) Biomarker Activity (AID 2284276); settings: primary human bronchial epithelial cells with fibroblasts
Method in brief: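 MMP-9 levels were measured by ELISA after 24 h exposure of bronchial epithelial cell/dermal fibroblast co-cultures, with DMSO as baseline. Parallel cultures were stained with 0.1% SRB after TCA fixation, read at 560 nm, to flag overt cytotoxicity.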

[14] = read-out: Interleukin-8 (IL8), CXCL8 (gene 3576); assay: BSK_IMphg_IL8: BioMAP Diversity Plus: IMphg Assay for Interleukin-8 (IL8) Biomarker Activity (AID 2284277); settings: primary human endothelial cells with macrophages
Method in brief: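 IL-8 levels were measured by ELISA 24 h after dosing in primary human venular endothelial cell–macrophage cultures, referenced to DMSO; parallel SRB staining monitored overt cytotoxicity.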

[15] = read-out: Intercellular Adhesion Molecule 1 (ICAM1), ICAM1 (gene 3383); assay: BSK_BE3C_ICAM1: BioMAP Diversity Plus: BE3C Assay for Intercellular Adhesion Molecule 1 (ICAM1) Biomarker Activity (AID 2284278); settings: primary human bronchial epithelial cells;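 note: cell-surface ICAM-1 protein level quantified by ELISA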
Method in brief: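 ICAM-1 quantified by ELISA and fitted against DMSO baseline, 24 h post-dosing in BE3C cultures of primary human lung bronchial epithelial cells. Cytotoxicity checked in parallel cultures by total protein SRB staining.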

[16] = read-out: Interferon-inducible T-cell alpha chemoattractant (ITAC), CXCL11 (gene 6373); assay: BSK_BE3C_ITAC: BioMAP Diversity Plus: BE3C Assay for Interferon-inducible T-cell alpha chemoattractant (ITAC) Biomarker Activity (AID 2284279); settings: primary human bronchial epithelial cells
Method in brief: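 ELISA read-out of I-TAC after 24 h chemical dosing of human lung primary bronchial epithelial cells; gain-of-signal fit vs DMSO baseline. Parallel SRB total-protein staining (0.1% SRB, 10% TCA fixation, 560 nm) assessed cytotoxicity.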

[17] = read-out: Interleukin-8 (IL8), CXCL8 (gene 3576); assay: BSK_BE3C_IL8: BioMAP Diversity Plus: BE3C Assay for Interleukin-8 (IL8) Biomarker Activity (AID 2284280); settings: primary human bronchial epithelial cells
Method in brief: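 Measured at 24 h after treatment, IL-8 from human primary bronchial epithelial cells is determined by ELISA, and the response is modelled as increasing relative to DMSO negative control.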

Measured: outcome

CCCCCCCCC(CO)CCCCCC (stereo not given)
inactive: [1] | Decorin, DCN (gene 1634) | [2] | [3] | [4]

Fc1ccc(Br)cc1
inactive: [1] | Decorin, DCN (gene 1634) | [2] | [3] | [4]

CC(c1cc(C(C)(C)C)cc(C(C)(C)C)c1O)c1cc(C(C)(C)C)cc(C(C)(C)C)c1O
inactive: [1] | Decorin, DCN (gene 1634) | [2] | [3] | [4]

CCN1CN(CC)CN(CC)C1
inactive: [1] | Decorin, DCN (gene 1634) | [2] | [3] | [4]

Nc1cccc(N)n1
inactive: [1] | Decorin, DCN (gene 1634) | [2] | [3] | [4]

O=C(O)C(F)(F)C(F)(F)C(F)(F)C(F)(F)C(=O)O
inactive: [1] | CD90, THY1 (gene 7070) | [5] | [6] | Decorin, DCN (gene 1634) | KRT18 (gene 3875) | [2] | [3] | [4] | [7] | [8] | [9] | [10] | [11] | [12] | [13] | [14] | [15] | [16] | [17]

CC(Cl)COP(=O)(OCC(C)Cl)OCC(C)Cl (stereo not given)
inactive: [1] | Decorin, DCN (gene 1634) | [2] | [3] | [4]

CC(C)CCCCCOC(=O)CS
inactive: [1] | Decorin, DCN (gene 1634) | [2] | [3] | [4]

Oc1ccc(/C=C/c2cc(O)cc(O)c2)cc1
inactive: [1] | Decorin, DCN (gene 1634) | [2] | [3] | [4]

CCCCCC1=CCCC1=O
inactive: [1] | Decorin, DCN (gene 1634) | [2] | [3] | [4]

CCCCCCC=O
inactive: [1] | Decorin, DCN (gene 1634) | [2] | [3] | [4]

CC=C(C)C(C)=O
inactive: [1] | Decorin, DCN (gene 1634) | [2] | [3] | [4]
